Results filed as inconclusive are left out. Active and inactive are the calls of the source. The calls were made as follows: active = hit-call score of the fitted dose curve at least 0.9, where 1 is the maximum; inconclusive = response in the unintended direction; inactive = score below 0.9.
Target: human Thyroid Receptor alpha (THRa1), THRA (gene 7067) (UniProt P10827)
Experiment: ATG_THRa1_TRANS: Attagene TRANS-FACTORIAL HepG2 Assay for human Thyroid Receptor alpha (THRa1) (AID 2283014)
Procedure: ATG_TRANS is a cell-based, multiplexed-readout assay that uses HepG2, a human liver cell line, with measurements taken at 24 hours after chemical dosing in a 24-well plate.ATG_THRa1_TRANS is one of 30 assay component(s) measured or calculated from the ATG_TRANS assay. It is designed to make measurements of mRNA induction, a form of inducible reporter, as detected with fluorescence intensity signals by Reverse transcription polymerase chain reaction (RT-PCR) and Capillary electrophoresis technology.Data from the assay component ATG_THRa1_TRANS was analyzed into 1 assay endpoint. This assay endpoint, ATG_THRa1_TRANS, was analyzed in the positive analysis fitting direction relative to DMSO as the negative control and baseline of activity. Using a type of inducible reporter, measures of mRNA for gain-of-signal activity can be used to understand the reporter gene at the transcription factor-level as they relate to the gene THRA. Furthermore, this assay endpoint can be referred to as a primary readout, because this assay has produced multiple assay endpoints where this one serves a reporter gene function. To generalize the intended target to other relatable targets, this assay endpoint is annotated to the nuclear receptor intended target family, where the subfamily is non-steroidal.
Human liver HepG2 cells are transiently transfected with multiple reporter transcription units (MRTUs) in 6-well plates using FuGene 6 reagent (Roche; 3 ml FuGene/1 mg DNA). The MRTU constructs are regulated by a cis-regulating element (promoter). […] A major difference between the CIS and TRANS system is that in CIS activities of endogenous TFs are measured, whereas the TRANS assay evaluates changes in activities of exogenous, chimeric NR-Gal4 proteins. […] At the end of 24 hour incubation, total RNA was isolated using TriZol reagent (Invitrogen). The isolated RNA is then reverse-transcribed using oligo(dT) primer and Mo-MLV reverse transcriptase (Invitrogen) with DNAse I (Ambion) treatment for 30 min. The one-tenth of the produced cDNA was amplified by PCR using Taq DNA polymerase (Invitrogen) and two reporter sequence-specific primers. The PCR products were fluorescently labeled by primer extension with 6-arboxyfluorescein (6-FAM) 5'-labeled reporter sequence-specific primer (2 min at 95 C, 20 s at 68 C and 10 min at 72 C) and these products were digested with 5U of HpaI (New England Biolabs) for 2h at 37 C. The fragments were purified using Qiaquick PCR columns (Qiagen), analyzed on an ABI 3130xL genetic analyzer (Applied Biosystems) with peak positions identified by using a set of X-rhodamine (ROX)-labeled MapMarker1000 molecular weight standards (BioVentures). The raw capillary electrophoresis data was processed using Attagraph software (Attagene).

Chain of human Thyroid Receptor alpha (THRa1), THRA (gene 7067) (P10827 whole entry, looked up): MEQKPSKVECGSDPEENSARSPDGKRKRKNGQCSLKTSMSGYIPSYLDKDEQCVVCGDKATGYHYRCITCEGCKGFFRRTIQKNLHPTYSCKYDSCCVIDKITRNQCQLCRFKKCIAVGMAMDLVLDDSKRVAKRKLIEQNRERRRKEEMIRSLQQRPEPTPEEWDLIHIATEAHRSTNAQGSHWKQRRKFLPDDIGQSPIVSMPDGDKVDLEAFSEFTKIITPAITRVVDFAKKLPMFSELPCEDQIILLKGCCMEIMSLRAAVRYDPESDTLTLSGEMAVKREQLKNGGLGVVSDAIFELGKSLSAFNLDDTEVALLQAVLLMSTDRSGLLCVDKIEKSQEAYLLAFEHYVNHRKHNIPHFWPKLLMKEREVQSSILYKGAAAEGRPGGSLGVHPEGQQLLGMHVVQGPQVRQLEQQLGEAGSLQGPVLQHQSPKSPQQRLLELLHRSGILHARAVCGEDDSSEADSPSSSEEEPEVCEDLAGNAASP

SMILES | outcome
O=c1[nH]c(Cl)c(Cl)cc1Cl | inactive
c1ccc(Nc2ccc3ccccc3c2)cc1 | inactive
Nc1ccc(Cl)c(Cl)c1 | inactive
CC1(C)[C@H](C(=O)O[C@H](C#N)c2cccc(Oc3ccccc3)c2)[C@@H]1C=C(Br)Br | inactive
O=S(=O)(O)O | inactive
C=CC(=O)OC | inactive
CC(C)CCCCCCCOC(=O)c1ccccc1C(=O)OCCCCCCCC(C)C | inactive
O=[N+]([O-])C=Cc1ccccc1 | inactive
CNC(=O)Oc1cc(C)c(SC)c(C)c1 | inactive
O=C1Nc2ccc(Cl)cc2C(c2ccccc2)=NC1O (stereo not given) | inactive
CCCCCCCCCCCC#N | inactive
CC(C)C#N | inactive
CCC(Br)(CC)C(=O)NC(N)=O | inactive
CCC(C)c1cc(C(C)(C)C)cc(-n2nc3ccccc3n2)c1O (stereo not given) | inactive
CCCCOC(=O)CCC(=O)OCCCC | inactive
CCOP(O)OCC | inactive
CCCCNP(N)(N)=S | inactive
Oc1ccc(Cl)cc1 | inactive
C[N+](C)=CCl | inactive
C[C@]12CC[C@H]3[C@@H](CC[C@@]45O[C@@H]4C(O)=C(C#N)C[C@]35C)[C@@H]1CC[C@@H]2O | inactive

SMILES | outcome
CSc1nc(N=[N+]=[N-])nc(NC(C)C)n1 | inactive
C=CCc1ccc(OC(=O)Cc2ccccc2)c(OC)c1 | inactive
C[N+](=O)[O-] | inactive
CCCCCc1cc(O)cc(O)c1 | inactive
O=[N+]([O-])c1cc(C(F)(F)F)c(Cl)c([N+](=O)[O-])c1Cl | inactive
Nc1ccccc1C(=O)OCCc1ccccc1 | inactive
CCOP(=O)(OCC)OCC | inactive
O=C(O)c1cc[c]([Hg][Cl])cc1 | inactive
CCCCOP(=O)(O)OCCCC | inactive
CCC(=O)c1ccc(Cl)cc1 | inactive
COC(C)(C)CCC[C@H](C)C/C=C/C(C)=C/C(=O)OC(C)C | inactive
ClC1=C(Cl)[C@]2(Cl)[C@@H]3[C@@H](Cl)[C@H](Cl)C[C@@H]3[C@@]1(Cl)C2(Cl)Cl | inactive
Nc1ccccc1C(=O)Oc1ccc2ccccc2c1 | inactive
Nc1c(Cl)c(Cl)c(Cl)c(Cl)c1Cl | inactive
O=P(O)(Oc1ccccc1)Oc1ccccc1 | inactive
O=C(NC(=O)c1c(F)cccc1F)Nc1ccc(Oc2ccc(C(F)(F)F)cc2Cl)cc1F | inactive
CC(C)[C@@H](C(=O)O[C@@H](C#N)c1cccc(Oc2ccccc2)c1)c1ccc(Cl)cc1 | inactive
CC1(C)C(=O)NC(=O)NC1=O | inactive
C[N+](C)(C)CC(=O)[O-] | inactive
O=[N+]([O-])c1cc([N+](=O)[O-])c2ccccc2c1 | inactive

Reference: PubChem BioAssay (EPA / NIEHS)
